PubChem BioAssay AID488859 (Sanford-Burnham Center for Chemical Genomics, 2010)
Among all 1,400 compounds or so, about 970 (69%) were called active. Another 5% or so got no clear call; they are omitted. Rule as the data show it: active = inhibition above about 45%; inconclusive = no clear call, values can overlap the other calls; inactive = below that. The set was probably picked from earlier hits. The list is a sample of the results.

Biological target: Ubiquitin-conjugating enzyme E2 N (Homo sapiens) (UniProt P61088)
Assay: retested blockers of UBC13 chain formation – biochemical, TR-FRET, single concentration, confirmation (AID 488859)
Settings: UBC13 polyubiquitination, at 10 µM, stronger effect = higher value

Ubiquitin-conjugating enzyme E2 N (Homo sapiens), sequence (P61088 whole entry, looked up): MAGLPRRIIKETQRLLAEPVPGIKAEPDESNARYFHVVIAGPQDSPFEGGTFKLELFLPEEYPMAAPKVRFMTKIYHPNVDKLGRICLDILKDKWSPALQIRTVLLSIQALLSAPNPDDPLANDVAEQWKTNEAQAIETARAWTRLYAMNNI

| SMILES | inhibition |
| --- | --- |
| CNCC(O)c1cc(F)c(OCc2ccccc2)c(OCc2ccccc2)c1F (stereo unspecified) | 50.4% (active) |
